IP6K1 inh – Primary qHTS assay for small molecule inhibitors of Inositol hexaphosphate kinase 1 (IP6K1); activity change, % (series mostly up to about 58 µM); IP6K1 kinase, ADP-Glo luminescence, 2 h; hits give low values; actives 0.81% (n = 140,000); AID 1645851, 2021; in the data active = activity change below about -25%; note: % is set by controls: 0 for no effect and ±100 for the full control effect
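ADP-Glo luminescence measures ADP made by human IP6K1 during a 2 h RT reaction with ATP/IP6 (mix at 1.3 mM/130 uM); top library doses 57.5 and 19.1 uM final.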
KDM5B inh – Primary screen for KDM5B Histone Demethylases FDH-coupled qHTS | KDM5B demethylase, FDH-coupled NADH fluorescence (FDH is formaldehyde dehydrogenase) | Potency, µM (doses to about 57.7 µM), most hits filed as inhibitors | actives 2.6% (n = 220,000) | AID 1347165, 2019; note: potency is the fitted concentration of half-maximal effect; 0% is about no effect; nearly all actives have a fitted effect of over 70% in size
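Inhibition is measured as reduced NADH fluorescence generation from FDH coupling to formaldehyde release. Truncated KDM5BΔAP at 200 nM final acts on H3K4me3 peptide (12.5 µM in substrate mix) in pH 7.5 HEPES buffer with Tween-20, 30 min, room temperature.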
SNCA expr inh – Primary qHTS assay for inhibitors of alpha-synuclein gene (SNCA) expression | Potency, µM (top dose mostly 57.2 µM), without a hit: top-dose activity change, negative = inhibition, actives largely listed as inhibitors | HEK-293 SNCA-luciferase knock-in, luminescence, 24 h | actives 0.17% (n = 140,000);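 note: potency is the fitted concentration of half-maximal effect; plate controls were DMSO cells for no effect and cell-free wells for full effect; nearly all actives have a fitted effect of over 45% in size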
SNCA viab count – GF-AFC viability counterscreen for inhibitors of alpha-synuclein gene (SNCA) expression | HEK-293-SNCA-luc viability, GF-AFC fluorescence, 24 h | Potency, µM (titrated, usually from 57.1 µM), for inactives: top-dose activity change, negative = cytotoxicity, actives largely listed as cytotoxic | actives 0.12% (n = 150,000);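 note: potency is the fitted concentration of half-maximal effect; 0% = DMSO-treated cells and -100% = medium-only wells without cells; nearly all actives have a fitted effect of over 30% in size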
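Cytotoxicity counterscreen: after 24 h compound treatment of genome-edited SNCA-luciferase HEK-293 cells, live-cell protease substrate GF-AFC read by fluorescence after 30 min; activity scaled between DMSO (0%) and medium-only (-100%), curves Hill-fitted.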
An asterisk follows results filed as active; i = inactive; ? = inconclusive; · = no result given; [ ] = another dose, or the depositor's remark. A selection: hits, their analogues and other compounds. The true share with any hit is near 2.9%. Unless noted, calls come from the whole dose curve; as a rule, active = well fitted curve in the direction sought with a large enough effect; inconclusive = small, poorly fitted or top-dose-only effect, or another doubt; inactive = no such curve, though single readings can be large; an effect the other way counts as inactive or inconclusive.

SMILES	IP6K1 inh	KDM5B inh	SNCA expr inh	SNCA viab count
COc1ccc(-c2ccnc(N[C@H]3CO[C@H]4[C@@H]3OC[C@H]4OCC(N)=O)n2)cc1	1	32µM*	14%[87.6 µM]	0%[87.6 µM]
CN(C)CC(O)c1cc2n(n1)CCCN(C(=O)c1cccn1C1CC1)C2 (centres undefined)	17	i	-31%	2%
CCCNC(=O)[C@H]1CCC[C@H]1NC(=O)c1ccncc1	6	i	3%	3%
CCOC(=O)C(N)c1ccc(OC(C)C)cc1 (centres undefined)	·	i	·	·
Cc1nn(C)c(C)c1C(=O)N[C@@H]1CN(c2ncccn2)C[C@H]1CO	0	20µM*	-1%	-10%
COCc1cc(N2CCc3onc(-c4cccc5ccccc45)c3C2)ncn1	12	28µM*	?	-25%
Cc1ccc(S(=O)(=O)c2nnn3c2nc(N2CCCC2)c2sccc23)cc1C	-7	i	15%	0%
O=C(N[C@@H]1CCOC[C@H]1O)c1cnn2cc(CCO)cnc12	-8	28µM*	-19%	5%
Cc1ccc(-c2noc(-c3ccc(N4CCC(C)CC4)c([N+](=O)[O-])c3)n2)cc1	-7	i	17%	0%
COc1cccc(Nc2nc3cc(C)ccc3nc2NS(=O)(=O)c2ccc(Cl)cc2)c1	4	?	?	-2%
COc1ccc(-c2ccnc(N[C@H]3CO[C@H]4[C@@H]3OC[C@H]4OCC(=O)N(C)C)n2)cc1	2	35µM*	-7%[87.6 µM]	?
Cc1ccccc1CC(=O)NCc1nnc2ccc(-c3ccccc3)nn12	2	32µM*	-7%	-12%
COc1ccc(NC(=O)C2(C)CN(C)Cc3ccc(NCc4ccccc4)nc32)cc1 (centres undefined)	5	32µM*	3%[87.6 µM]	-3%[87.6 µM]
O=C1NC2(CCCN([S+](=O)([O-])c3cccs3)C2)Oc2ccccc21 (centres undefined)	20	i	34%	10%
CCOc1ccccc1-c1noc(-c2nnn3c2COC(c2ccc(OC)cc2)C3)n1 (centres undefined)	-1	18µM*	5%	9%
Fc1ccc(CN2CCC3(CC(Cc4ccccc4)=NO3)C2)cc1 (centres undefined)	1	32µM*	-6%[87.6 µM]	-12%[87.6 µM]
CCCc1noc(-c2cccn3c(CNC(=O)CCc4ccccc4)nnc23)n1	1	18µM*	-17%	-15%
O=C(O)CCn1ncc2cc(OC3CCN(C(=O)c4ccccc4OC(F)(F)F)CC3)ccc21	1	i	11%	6%
Cn1ccc2c(C(=O)NCC3CCC(=O)N3)nc(-c3ccccc3)cc21 (centres undefined)	10	i	?	3%[87.6 µM]
CC(C)(C)c1ccc(Oc2nc3ccccn3c(=O)c2/C=C(\C#N)c2nc3ccccc3s2)cc1	-21	?	27%	-3%
CCCCc1ccc(NS(=O)(=O)c2cc3c4c(c2)CC(=O)N4CCC3)cc1	7	?	-14%	-12%
O=C(N[C@@H]1C[C@H](Cn2cc(CN3CCS(=O)(=O)CC3)nn2)[C@@H](O)[C@H]1O)C1CCCC1	-4	?	17%	2%
Cc1n[nH]c(C)c1CCC(=O)NC1CCc2nn(C)c(=O)n2CC1 (centres undefined)	-5	i	-14%	9%
CCOC(=O)CCCOc1cccn2c(=O)c(-c3cc(C)n(-c4ccc(Cl)cc4)n3)c(C)nc12	-4	25µM*	-20%	-10%
CC(C)c1nc2c(c(-c3ccc(Cl)cc3)n1)CCN(Cc1ccccc1)CC2	11	i	-4%	3%
COc1ccc(CCNC(=O)c2cc3n(n2)CC(c2ccc4c(c2)OCO4)OC3)cc1OC (centres undefined)	-8	28µM*	-6%	?
Cc1nn(-c2ccccc2)nc1C(=O)N[C@H](C)c1onc(-c2cccnc2)c1C(=O)O	29	25µM*	14%	-9%
CCc1cc(NCC(c2ccc(C)o2)N2CCOCC2)n2nccc2n1 (centres undefined)	7	32µM*	-2%	4%
